# Experimental data: ChEMBL document CHEMBL3988442, “University of Dundee, Small-Polar-MMV Screening Library” (2021)
# Hit rate of the full screen: of about 48,000 compounds, about 13,000 (27%) showed an effect of 50% or more. Some of the results follow.
# Tested on: Wolbachia pipientis
# Assay: Anti-Wolbachia Cell-Based Screen
# Type: functional
# Design: scale not given: in the data most compounds retested in dose-response had high values
# Settings: 5 µM
row,SMILES,Percent Effect
1,Cc1noc(CNc2ccc(C(=O)N3CCCC(C)C3)cc2C)n1 (configuration not stated),71.8%
2,CC(C)NC(=O)CC(C)NCc1cc(Cl)ccc1F (configuration not stated),1.096%
3,COCCn1c(=O)n(C)c(=O)c2ccc(C3CCN(C(C)=O)CC3)nc21,55.11%
4,CC(=O)NCCCNCc1c(C)nn(CC(C)C)c1N(C)C,-6.238%
5,CCOCCNC(=O)c1cc(COc2cncc(Cl)c2)on1,-4.955%
6,CCOC(=O)NC(CNC(=O)c1cccnc1SC)CC(C)C (configuration not stated),-1.757%
7,CCN1CCN(C)C2(CCN(Cc3ccsc3)CC2)C1=O.O=C(O)C(F)(F)F.O=C(O)C(F)(F)F,94.35%
8,COCCCNc1c(-c2ccccc2)c(=O)c1=O,111.1%
9,O=C(O)c1cc2c(nc1O)CC(c1cccc(Cl)c1)CC2=O (configuration not stated),8.981%
10,c1nc2c(c(NC3CCc4ncnn4C3)n1)CCC2 (configuration not stated),-6.936%
11,N#Cc1ccc(CNC(=O)NC2CCN(CC(F)F)CC2)cc1,3.671%
12,Cc1nc(CN(C)C2CCN(Cc3c(C)noc3C)C2)no1 (configuration not stated),-3.836%
13,CCOCC1CN(C(=O)c2cccs2)Cc2nn(C)cc21 (configuration not stated),-4.192%
14,CN(Cc1nnc2ccccn12)C(=O)CCNC(=O)C(C)(C)C,7.202%
15,Cn1cc(N2CC3(CCN(S(C)(=O)=O)C3)CC2=O)cn1 (configuration not stated),-6.805%
16,CC1CN(c2ccc(C#N)cn2)CCN1c1ccc2nncn2n1 (configuration not stated),-4.12%
17,CCn1ccnc1CN1CCN(c2ncnc3ccccc23)CC1,5.306%
18,Cc1cc(Cl)ccc1NCC(=O)Nc1cc(C(C)(C)C)no1,-19.79%
19,CCO[C@H]1C[C@@H](O)C12CCN(S(=O)(=O)c1ccccc1OC)CC2,-9.049%
20,Cc1noc(C[C@@H]2COC[C@H]3CN(S(=O)(=O)C4CC4)C[C@@H]23)n1,6.683%
21,Cc1cc(C(=O)N2CCCC3(COCCN(c4ncccn4)C3)C2)[nH]n1.O=C(O)C(F)(F)F.O=C(O)C(F)(F)F (configuration not stated),-11.88%
22,CN1CC(c2ccccc2)CC12CCN(C(=O)c1ccc(Cl)cn1)CC2 (configuration not stated),-6.025%
23,NCC1Cc2cccc(-c3ccc(O)c(F)c3)c2O1 (configuration not stated),16.35%
24,Cc1cccc2cc(CN3CCC(N4CCOCC4)CC3)c(=O)[nH]c12,-9.486%
25,Cc1ccc(F)c(N2CCCC(NS(=O)(=O)CCCF)C2=O)c1 (configuration not stated),-1.757%

row,SMILES,Percent Effect
1,CC(=O)Nc1ncc(S(=O)(=O)N2CCC(C)CC2)s1,-4.256%
2,Cc1nc(CN2CCC3(CCN(C(=O)c4ccoc4C)CC3)C2)cs1.O=C(O)C(F)(F)F,2.621%
3,O=C(CNC(=O)C1CCCC1)NCC(O)c1ccc2ccccc2c1 (configuration not stated),-9.214%
4,CC(=O)Nc1ccc2nc(-c3nccn3C[C@@H]3CCCO3)ccc2c1,-0.02427%
5,CC(C#N)CNS(=O)(=O)c1ccc(Br)c(F)c1 (configuration not stated),3.318%
6,CC(C)N1C[C@@H]2OCC(=O)N(Cc3ccccc3)[C@@H]2C1,4.027%
7,CC(C)N1CCc2c(C(=O)N3CCOCC3)nn(C)c2C1.O=C(O)C(F)(F)F,113.7%
8,CCN1CCC(CNC(=O)C(c2ccccc2F)N(C)C)(N(C)C)CC1 (configuration not stated),4.874%
9,CCOc1cccc2c1OCC(=O)N(c1ccc3c(c1)OCCO3)C2,123.7%
10,O=C(c1ccc(-n2ccnc2)cc1)N1CCCC1,15.67%
11,Cc1nc(-c2c(C)noc2C)cc(C2CCN(CC(=O)N(C)C)CC2)n1,77.89%
12,CCCC(=O)N1CCCC(c2ccccn2)C1 (configuration not stated),152.5%
13,OC(CN1CCCCc2ccccc21)Cn1cccn1 (configuration not stated),-5.145%
14,COCC(=O)N1CCCC2(CCN(Cc3cccc(C)n3)C2=O)C1.O=C(O)C(F)(F)F (configuration not stated),-15.33%
15,Cn1ccnc1C(=O)N1CCC2(CCCN2CC2CC2)CC1.O=C(O)C(F)(F)F,5.734%
16,Cn1cc(CN2CC[C@@H]3O[C@H](C(=O)N4CCOCC4)C[C@@H]32)cn1,5.245%
17,CC(C)(C)OCC1CN(Cc2cccs2)S(=O)(=O)c2cnccc2O1 (configuration not stated),118.6%
18,Cc1nn(CCC#N)c(C)c1CCC(=O)N(C)C.Cl,11.54%
19,CCN(CC)Cc1cn2c(n1)CN(Cc1c(C)noc1C)CC2.O=C(O)C(F)(F)F.O=C(O)C(F)(F)F,104%
20,CCn1c(C)nnc1CN(C)C1CCN(Cc2nccn2C)C1 (configuration not stated),-10.2%
21,N#Cc1cccnc1NCCNC(=O)NCCSC(F)(F)F,18.52%
22,CC(C)Oc1ccccc1CNC(=O)c1[nH]ncc1Br,24.22%
23,Cc1cc(C)n(CC(=O)N2CCCCC2CCN(C)C)c(=O)n1 (configuration not stated),101.4%
24,CN(Cc1ccco1)[C@@H]1CN(CC2CCOCC2)C[C@@H]2CCCO[C@@H]21.O=C(O)C(F)(F)F.O=C(O)C(F)(F)F,2.943%
25,Cc1ccccc1C(=O)N1C[C@@H]2[C@@H](CN(C)CCc3ccccn3)[C@@H]2C1,-8.245%

row,SMILES,Percent Effect
1,CC(=O)Nc1ccc2nc(CN(C)Cc3noc(C)n3)ccc2c1,88.54%
2,COCCCC(=O)Nc1cccnc1N1CCCCC1,0.2962%
3,COc1ccc(CN2CCC3(CC2)CC(c2cccnc2)CO3)cc1.O=C(O)C(F)(F)F.O=C(O)C(F)(F)F (configuration not stated),103.1%
4,CN(CCCc1cnn(C)c1)Cc1cc2n(n1)CCCNC2,97.92%
5,COCC1c2nnn(CC3CC3)c2CCN1C(=O)c1cc(C)on1 (configuration not stated),18.93%
6,Cn1c(Cn2ccnc2)nnc1C1CCCN(C2CCCCC2)C1 (configuration not stated),-3.14%
7,O=c1cc(CN(Cc2ccco2)C2CC2)nc2ccc(Br)cn12,-5.391%
8,COc1cccc(CN2C[C@H]3CC[C@H]2C3)c1OCCN1CCOCC1,3.067%
9,Cc1cnn(CC2CCCN2C(=O)c2cc3ccccc3c(=O)[nH]2)c1 (configuration not stated),122.8%
10,O=C1[C@H]2CC[C@H](CN(Cc3nnc(C4CC4)o3)C2)N1Cc1cscn1,105.2%
11,CCOC(=O)NC(CNC(=O)c1cc(Cl)ccn1)CC(C)C (configuration not stated),7.591%
12,Fc1ccc2[nH]c([C@H]3CCN(C4CCOCC4)C3)nc2c1,-0.03029%
13,Cc1nc(CCNC(=O)C2CC(=O)N(C(C)(C)C)C2)sc1C (configuration not stated),2.949%
14,CC(Nc1nc2c(cnn2C)c(=O)[nH]1)c1ccc(F)cc1 (configuration not stated),-20.73%
15,CN(C)c1nccnc1C1CCN(c2cnccn2)CC1,116.7%
16,COCCN1C(=O)C2(CCC(C(=O)Nc3ccc(C)cc3)CC2)N=C1C (configuration not stated),-12.68%
17,Cc1cc(-c2nn(C)c(Cl)c2CN2Cc3ccccc3C(O)C2)no1 (configuration not stated),9.326%
18,CCC(=O)N1CCC[C@]2(C(=O)N(C)C)CN(c3ccccn3)C[C@@H]2C1.O=C(O)C(F)(F)F,98.59%
19,CC(C)c1cccc(CSc2nnc(CN3CCCC3=O)o2)n1,6.014%
20,Cc1ccc(N2CCCc3sc(C(=O)NCc4ccc(C)o4)nc32)nn1,-0.9915%
21,COc1cccc(CN2CCN(c3ccc4nncn4n3)C(C)C2)c1 (configuration not stated),-8.631%
22,CC[C@H]1CN(S(=O)(=O)c2ccccc2)CC[C@H]1CC(=O)O,3.953%
23,N#Cc1cccc(C(=O)N2CCc3ncc(Cn4cccn4)n3CC2)c1,-16.45%
24,COCC1c2nnn(C)c2CCN1C(=O)COc1ccccc1C (configuration not stated),112%
25,COc1cccc(N2CCC(CNc3cc(C)nc4ncnn34)C2)c1 (configuration not stated),-5.133%

row,SMILES,Percent Effect
1,CN(Cc1ccc2c(c1)OCO2)Cc1nc(-c2ccco2)no1,2.905%
2,CNc1cc(C2CCN2c2ncccn2)nc(C)n1 (configuration not stated),95.15%
3,Cc1ncsc1CN1C[C@@H](O)[C@](O)(CNC(=O)c2ccccn2)C1,100.8%
4,CCCNC(=O)C1(Cc2cc(-c3ccccc3)no2)CCN(C(C)=O)C1 (configuration not stated),76.91%
5,OCCOc1ccc(NCc2cccnc2)cn1,7.993%
6,CN1CC2(CCN(CCCOCc3ccccc3)CC2)OC1=O,106.4%
7,Cc1ccc2nc(CN3CCC(O)(CN4CCCC4)CC3)cc(O)c2c1,3.677%
8,O=C(N1CCC(O)(C(F)(F)F)C1)C1(c2ccc(Cl)cc2)CC1 (configuration not stated),16.08%
9,CC1(C)CN(Cc2ccncc2)CCS1(=O)=O,93.26%
10,CC(C)c1nn(C)c(N(C)C)c1CNCCC(=O)NC1CCCC1,-3.602%
11,CS(=O)(=O)c1nccn1Cc1ccc(C(N)=O)cc1,-9.833%
12,CC(C)c1nn(C)c(Cl)c1CNCC(O)c1cccc(F)c1.Cl (configuration not stated),10.68%
13,Cc1nnc(N2CCC(NS(C)(=O)=O)CC2)c(C#N)c1C,4.066%
14,c1ccc(-c2nnc(N3CCCC4(CCOC4)C3)s2)cc1 (configuration not stated),56.2%
15,Cc1nc(C(C)(C)NC(=O)Nc2ccc(C#N)cc2)no1,2.937%
16,Cc1nc(CO[C@H]2CN(C(=O)c3ccc[nH]3)[C@@H]3COC[C@H]23)cs1.O=C(O)C(F)(F)F,-0.1564%
17,O=C(CCN1CCNCC1)N1CCC2(CC1)c1ccccc1CC2O (configuration not stated),4.718%
18,O=C(O)C1CCCCN1C(=O)c1cccc(C(F)(F)F)c1 (configuration not stated),1.382%
19,Cn1c(C(=O)N2CCC(C(=O)N3CCCC3)CC2)c(Cl)c2ccccc21,1.615%
20,O=c1n(CC2COCCO2)nc(CC2CCNCC2)n1-c1ccccc1 (configuration not stated),28.69%
21,CC(C)(C)CN[C@@H]1CO[C@H](CNC(=O)c2cccs2)[C@H]1O,-6.649%
22,Cc1cc(C(=O)N2CCC(c3nnc(Cn4ccnc4)n3C)CC2)cs1,95.2%
